Only a selection was taken, and hits are over-represented in it overall.
Sa growth inh: inhibitors of Staphylococcus aureus growth at 42 °C; S. aureus RN4220 growth, OD600, 20 h; stronger effect = lower value; relative growth, % (concentration not given with the values); actives 0.53% (n = 170,000);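 active = relative growth at most 50% at the other temperature and 20+ points below 30 °C, or under 10% at both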
Sa helicase inh: blocks Staphylococcus aureus DNA helicase | actives 0.05% (n = 120,000) | AID 485395 | purified S. aureus helicase, fluorescence unwinding assay | inhibition, % (test concentration not listed); in the data active = inhibition above about 25%, passing the limit was not always enough;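 also: 0% = mean of negative control wells and 100% = mean of positive control wells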
* marks the source's active call; other numbers are inactive results.

Screening O=C(OCc1ccc(F)cc1)c1cc(-c2ccco2)nc2ccccc12 returned Sa growth inh 6.6* and Sa helicase inh 1.0.
For O=C(O)CCCn1cnc2sc3c(c2c1=O)CCCC3 the results were Sa growth inh 100.6 and Sa helicase inh 1.0.
For O=C(NCCN1CCN(c2nccc(C(F)(F)F)n2)CC1)c1ccc(Cl)cc1 the results were Sa growth inh 114.5.
Screening CC1COc2c(F)c(F)cc3c(=O)c(C(=O)O)cn1c23 (stereo not given) returned Sa helicase inh 18.0.
Screening Cc1nccc(-c2cccc(NN=C(C#N)C#N)c2)n1 returned Sa growth inh -0.4* and Sa helicase inh 20.0.
For CCCN1C(C(=O)c2ccccc2)=C(OC(=O)c2ccc(F)cc2)c2ccccc2S1(=O)=O the results were Sa growth inh 25.9.
Screening CCn1nc(C(=O)N(C)Cc2ccc(OC(F)F)cc2)c2ccccc2c1=O returned Sa growth inh 100.3 and Sa helicase inh -11.0.
Screening Cc1csc(NC(=O)c2ccc(S(=O)(=O)N3CCc4ccccc4C3)cc2)n1 returned Sa growth inh 95.7 and Sa helicase inh -13.0.
Screening CCC(C)N1C(=O)S/C(=C/c2ccc(O)c(Cl)c2)C1=O (stereo not given) returned Sa growth inh -0.6* and Sa helicase inh -8.0.
CN(C)c1ccc(C(=O)OCC(=O)C23CC4CC(CC(C4)C2)C3)cc1 was read as Sa growth inh 95.4 and Sa helicase inh -1.0.
Screening Cc1ccc(S(=O)(=O)/N=C2\C=C(Sc3ncn[nH]3)C(=O)c3ccccc32)cc1 returned Sa growth inh 2.3 and Sa helicase inh 17.0.
`Cc1[nH]c2ccccc2c1C(c1ccncc1)N1CCN(C)CC1` (stereo not given) gave Sa helicase inh -27.0.
CS(=O)(=O)CCC(C(=O)n1nnc2ccccc21)N1C(=O)c2ccccc2C1=O (stereo not given) was read as Sa growth inh 113.8 and Sa helicase inh 16.0.
`Cc1n[nH]c(C)c1CCc1nc2c3ccccc3nc(=S)n2[nH]1` gave Sa growth inh 101.5 and Sa helicase inh 2.0.
CC(C)(C)c1ccc(Cn2c(N)nc3ccccc32)cc1 was read as Sa growth inh 6.3* and Sa helicase inh 10.0.
`CCCCCN1C(C(=O)c2ccccc2)=C(OC(=O)CC)c2ccccc2S1(=O)=O` gave Sa growth inh -0.5*.
Cc1[nH]c2ccc(C(=O)NCC3CCCO3)cc2c1C (stereo not given) was read as Sa growth inh 102.9 and Sa helicase inh 29.0*.
Screening COc1cccc(CNc2ccc3c(c2)ncn3C2CCCCC2)c1 returned Sa growth inh 0.1* and Sa helicase inh 2.0.
`Cc1cccc(Cn2nnc3c(=O)[nH]c(C4CCCN(C(=O)c5ccccc5Cl)C4)nc32)c1` (stereo not given) gave Sa growth inh 92.8.
COc1cccc(-n2nnnc2S(=O)(=O)Cc2ccccc2)c1 was read as Sa growth inh -1.1* and Sa helicase inh 2.0.
`COc1ccc(OC)c(NC(=O)c2nc(S(=O)(=O)Cc3ccc(F)cc3)ncc2Cl)c1` gave Sa growth inh -1.1*.
For CN(C)C=Nc1nc2ccccc2nc1N1CCOCC1 the results were Sa growth inh 76.2 and Sa helicase inh 26.0.
CCn1cc(C(=O)O)c(=O)c2cc(F)c(N3CCN(C(=S)NC(=O)c4c(-c5ccccc5)noc4C)CC3)cc21 was read as Sa growth inh 2.0* and Sa helicase inh 5.0.
`CCN(CC)S(=O)(=O)c1ccc(Cl)c(C(=O)Oc2ccc(C)cc2-n2nc3ccccc3n2)c1` gave Sa growth inh 91.7 and Sa helicase inh 7.0.
Screening CN(C)c1ccc2sc(=S)[nH]c2c1 returned Sa growth inh 44.2 and Sa helicase inh -9.0.
`CN1C(N)=NC(=O)C1(CO)CO` gave Sa growth inh 85.1 and Sa helicase inh -1.0.
For Cc1ccc(NC(=O)c2ccn(C(=O)Nc3cccc(Cl)c3)n2)cc1 the results were Sa growth inh 45.0* and Sa helicase inh 17.0.
For O=C(Nc1ccc(NC(=O)C2CC2)cc1)C1CC1 the results were Sa growth inh 111.1 and Sa helicase inh -1.0.
Screening CCOC(=O)Nc1nnc(C(C)C)s1 returned Sa growth inh 100.5 and Sa helicase inh 6.0.
COc1cccc(-c2nn(-c3ccc(F)cc3)cc2C(=O)N2CCN(c3ccccc3O)CC2)c1 was read as Sa growth inh 92.2 and Sa helicase inh 26.0.
Screening COc1ccc(-c2nc3c(=O)n(C)c(=O)nc-3n(C)n2)cc1OC returned Sa growth inh 52.9 and Sa helicase inh -1.0.
Screening Cc1ccc(C)n1-c1ccc(SCC(=O)O)cc1 returned Sa growth inh 89.0 and Sa helicase inh 42.0*.
Cc1ccc(S(=O)(=O)N2CCCC(C(=O)N/N=C3\CCS(=O)(=O)c4ccc(F)cc43)C2)cc1 (stereo not given) was read as Sa growth inh 102.2 and Sa helicase inh -11.0.
Screening COc1ccc(CCNC(=O)COc2ccc(-c3noc(C)n3)cc2)cc1OC returned Sa growth inh 93.1 and Sa helicase inh -11.0.
CC(Nc1nc(C(C)(C)C)cs1)=C(C#N)C#N was read as Sa growth inh 4.2* and Sa helicase inh 7.0.
For Cc1cc(S(=O)(=O)N2CCOCC2)ccc1OCC(=O)O the results were Sa growth inh 99.0 and Sa helicase inh 2.0.
For COc1ccc2c(COC(=O)c3ccc4c(=O)n5c(nc4c3)CCC5)cc(=O)oc2c1 the results were Sa growth inh 84.3 and Sa helicase inh 26.0*.
`CSc1ccc(S(=O)(=O)N2CCC(C(N)=O)CC2)cc1` gave Sa growth inh 101.2 and Sa helicase inh 3.0.
Clc1cccc(NCc2cccc3c2CN(CC2CCCO2)C3)c1 (stereo not given) was read as Sa growth inh 100.2 and Sa helicase inh 0.0.
Cc1cc(Cl)cc(C)c1OCCn1ccnc1 was read as Sa growth inh 19.0 and Sa helicase inh 0.0.
N#Cc1ccc(NC(=O)CONC2=NCCCCC2)cc1 was read as Sa growth inh 115.7 and Sa helicase inh 0.0.
`O=C(COC(=O)COc1ccccc1)Nc1cccc2ccccc12` gave Sa growth inh 98.8 and Sa helicase inh -24.0.
COC(=O)c1ccc(COC(=O)c2cc(-c3ccco3)nc3ccccc23)cc1 was read as Sa growth inh 71.0 and Sa helicase inh 8.0.
`Cc1cccc(NC(=O)c2nc(S(C)(=O)=O)ncc2Cl)c1` gave Sa growth inh 1.0*.
COC(=O)COc1ccccc1O was read as Sa growth inh 89.2 and Sa helicase inh -19.0.
`COc1ccc(-c2cc(=NCCc3ccccc3)c3cc(C)ccc3o2)cc1` gave Sa growth inh 14.3 and Sa helicase inh 46.0*.
Screening CS(=O)c1sc(Br)c2c1C(=O)CC(C)(C)C2 (stereo not given) returned Sa growth inh 93.9.
`O=c1cc(-c2ccccc2)cc(-c2ccccc2)n1O` gave Sa growth inh 78.7.
For Cc1ccc(/C=C2\CCCC(CN(C)C)C2=O)cc1 (stereo not given) the results were Sa growth inh -0.2*.
`C/C=C(/C)C(=O)OC1CC(O)(C(C)C)C2C(OC(=O)c3ccc(O)cc3)CC(C)=CCC12C` (stereo not given) gave Sa growth inh 6.0* and Sa helicase inh -1.0.
Cc1cc(C)c2ccc(NN)nc2c1O was read as Sa growth inh 29.7 and Sa helicase inh 0.0.

Screening results from PubChem.
